# Experimental data: PMC11006913
# How the values were obtained:
# Assay in all cases: PBM; 200 nM protein, PBS
# Details in all cases: dsDNA, one strand shown
# [1] = biological target: PRRX1 (Homo sapiens, UniProt P54821 80-166, F113S)
# [2] = biological target: HESX1 (Homo sapiens, UniProt Q9UBX0 95-180)
# [3] = biological target: PRRX1 (Homo sapiens, UniProt P54821 80-166)
# [4] = biological target: PITX2 (Homo sapiens, UniProt Q99697 72-157)
# [5] = biological target: HOXA2 (Homo sapiens, UniProt O43364 129-215, R185T)
# HOXA2 (Homo sapiens, UniProt O43364 129-215, R185T), sequence (O43364 129-215 R185T): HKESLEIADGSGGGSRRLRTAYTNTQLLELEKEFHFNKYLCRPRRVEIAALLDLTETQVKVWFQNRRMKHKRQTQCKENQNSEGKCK
# [6] = biological target: ALX1 (Homo sapiens, UniProt Q15699 118-204, L144V)
# ALX1 (Homo sapiens, UniProt Q15699 118-204, L144V), sequence (Q15699 118-204 L144V): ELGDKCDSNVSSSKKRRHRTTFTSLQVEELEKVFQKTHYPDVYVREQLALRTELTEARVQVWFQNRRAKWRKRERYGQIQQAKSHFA
# [7] = biological target: ALX3 (Homo sapiens, UniProt O95076 139-225, N203Q)
# ALX3 (Homo sapiens, UniProt O95076 139-225, N203Q), sequence (O95076 139-225 N203Q): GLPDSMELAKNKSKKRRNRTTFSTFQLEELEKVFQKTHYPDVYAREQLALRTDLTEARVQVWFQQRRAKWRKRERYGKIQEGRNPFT
# [8] = biological target: HOXA2 (Homo sapiens, UniProt O43364 129-215, R185K)
# HOXA2 (Homo sapiens, UniProt O43364 129-215, R185K), sequence (O43364 129-215 R185K): as the sequence (O43364 129-215 R185T) above, with T57K counted along it
# [9] = biological target: ALX1 (Homo sapiens, UniProt Q15699 118-204, L144R)
# ALX1 (Homo sapiens, UniProt Q15699 118-204, L144R), sequence (Q15699 118-204 L144R): as the sequence (Q15699 118-204 L144V) above, with V27R counted along it
# [10] = biological target: ALX3 (Homo sapiens, UniProt O95076 139-225)
# ALX3 (Homo sapiens, UniProt O95076 139-225), sequence (O95076 139-225): as the sequence (O95076 139-225 N203Q) above, with Q65N counted along it
# [11] = biological target: VAX1 (Homo sapiens, UniProt Q5SQQ9 86-172)
# VAX1 (Homo sapiens, UniProt Q5SQQ9 86-172), sequence (Q5SQQ9 86-172): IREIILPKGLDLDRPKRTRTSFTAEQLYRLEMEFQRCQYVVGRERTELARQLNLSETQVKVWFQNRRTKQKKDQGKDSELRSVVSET
# [12] = biological target: ALX3 (Homo sapiens, UniProt O95076 139-225, L168Q)
# ALX3 (Homo sapiens, UniProt O95076 139-225, L168Q), sequence (O95076 139-225 L168Q): as the sequence (O95076 139-225 N203Q) above, with L30Q, Q65N counted along it
# [13] = biological target: ALX3 (Homo sapiens, UniProt O95076 139-225, L168V)
# ALX3 (Homo sapiens, UniProt O95076 139-225, L168V), sequence (O95076 139-225 L168V): as the sequence (O95076 139-225 N203Q) above, with L30V, Q65N counted along it
# [14] = biological target: VAX1 (Homo sapiens, UniProt Q5SQQ9 86-172, T142I)
# VAX1 (Homo sapiens, UniProt Q5SQQ9 86-172, T142I), sequence (Q5SQQ9 86-172 T142I): as the sequence (Q5SQQ9 86-172) above, with T57I counted along it
# [15] = biological target: HOXA2 (Homo sapiens, UniProt O43364 129-215, Y150S)
# HOXA2 (Homo sapiens, UniProt O43364 129-215, Y150S), sequence (O43364 129-215 Y150S): as the sequence (O43364 129-215 R185T) above, with Y22S, T57R counted along it
# [16] = biological target: ALX1 (Homo sapiens, UniProt Q15699 118-204)
# ALX1 (Homo sapiens, UniProt Q15699 118-204), sequence (Q15699 118-204): as the sequence (Q15699 118-204 L144V) above, with V27L counted along it
# [17] = biological target: ALX3 (Homo sapiens, UniProt O95076 139-225, N203S)
# ALX3 (Homo sapiens, UniProt O95076 139-225, N203S), sequence (O95076 139-225 N203S): as the sequence (O95076 139-225 N203Q) above, with Q65S counted along it
# [18] = biological target: HOXA2 (Homo sapiens, UniProt O43364 129-215)
# HOXA2 (Homo sapiens, UniProt O43364 129-215), sequence (O43364 129-215): as the sequence (O43364 129-215 R185T) above, with T57R counted along it
# [19] = biological target: VAX1 (Homo sapiens, UniProt Q5SQQ9 86-172, K157R)
# VAX1 (Homo sapiens, UniProt Q5SQQ9 86-172, K157R), sequence (Q5SQQ9 86-172 K157R): as the sequence (Q5SQQ9 86-172) above, with K72R counted along it
# [20] = biological target: HOXD13 (Homo sapiens, UniProt P35453 263-343, T313R)
# HOXD13 (Homo sapiens, UniProt P35453 263-343, T313R), sequence (P35453 263-343 T313R): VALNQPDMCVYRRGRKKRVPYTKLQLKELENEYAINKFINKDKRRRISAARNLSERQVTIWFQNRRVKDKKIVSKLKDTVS
# [21] = biological target: HOXD13 (Homo sapiens, UniProt P35453 263-343)
# HOXD13 (Homo sapiens, UniProt P35453 263-343), sequence (P35453 263-343): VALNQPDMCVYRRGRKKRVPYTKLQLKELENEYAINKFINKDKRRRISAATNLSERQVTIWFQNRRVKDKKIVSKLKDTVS
# [22] = biological target: HOXD13 (Homo sapiens, UniProt P35453 263-343, T313A)
# HOXD13 (Homo sapiens, UniProt P35453 263-343, T313A), sequence (P35453 263-343 T313A): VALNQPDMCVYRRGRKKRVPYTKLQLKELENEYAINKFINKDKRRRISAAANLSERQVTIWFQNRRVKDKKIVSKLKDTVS
# [23] = biological target: PROP1 (Homo sapiens, UniProt O75360 56-141)
# PROP1 (Homo sapiens, UniProt O75360 56-141), sequence (O75360 56-141): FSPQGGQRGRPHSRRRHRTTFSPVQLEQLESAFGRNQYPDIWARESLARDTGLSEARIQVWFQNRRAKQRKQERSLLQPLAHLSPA
# [24] = biological target: PROP1 (Homo sapiens, UniProt O75360 56-141, R99H)
# PROP1 (Homo sapiens, UniProt O75360 56-141, R99H), sequence (O75360 56-141 R99H): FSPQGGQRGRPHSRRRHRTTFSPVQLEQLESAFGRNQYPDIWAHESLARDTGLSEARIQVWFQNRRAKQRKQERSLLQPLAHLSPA
# [25] = biological target: PROP1 (Homo sapiens, UniProt O75360 56-141, F88S)
# PROP1 (Homo sapiens, UniProt O75360 56-141, F88S), sequence (O75360 56-141 F88S): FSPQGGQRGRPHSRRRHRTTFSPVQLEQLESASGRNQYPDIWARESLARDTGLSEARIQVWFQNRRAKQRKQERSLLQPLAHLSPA
# PRRX1 (Homo sapiens, UniProt P54821 80-166), sequence (P54821 80-166): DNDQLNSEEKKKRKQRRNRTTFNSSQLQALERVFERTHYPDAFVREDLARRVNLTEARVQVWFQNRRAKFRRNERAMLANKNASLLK
# PRRX1 (Homo sapiens, UniProt P54821 80-166, F113S), sequence (P54821 80-166 F113S): as the sequence (P54821 80-166) above, with F34S counted along it
# HESX1, sequence (Q9UBX0 95-180): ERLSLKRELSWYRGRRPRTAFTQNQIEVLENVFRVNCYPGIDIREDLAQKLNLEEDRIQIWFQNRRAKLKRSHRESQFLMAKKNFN
sequence,measurement,setting,value
CGTAAGTA,binding signal,[1],"10 upbm affinity estimate (log intensity, higher = more binding, comparable within an allelic series)"
same,binding signal,[2],"7.17 upbm affinity estimate (log intensity, higher = more binding, comparable within an allelic series)"
same,binding signal,[3],"11 upbm affinity estimate (log intensity, higher = more binding, comparable within an allelic series)"
ACGTTGCG,binding signal,[1],"9.5 upbm affinity estimate (log intensity, higher = more binding, comparable within an allelic series)"
same,binding signal,[4],"7.94 upbm affinity estimate (log intensity, higher = more binding, comparable within an allelic series)"
same,binding signal,[3],"9.22 upbm affinity estimate (log intensity, higher = more binding, comparable within an allelic series)"
GACTCTAA,binding signal,[1],"10.1 upbm affinity estimate (log intensity, higher = more binding, comparable within an allelic series)"
same,binding signal,[3],"11.1 upbm affinity estimate (log intensity, higher = more binding, comparable within an allelic series)"
CCAGGGAG,binding signal,[1],"9.19 upbm affinity estimate (log intensity, higher = more binding, comparable within an allelic series)"
same,binding signal,[3],"8.8 upbm affinity estimate (log intensity, higher = more binding, comparable within an allelic series)"
CCGGCCAG,binding signal,[1],"8.97 upbm affinity estimate (log intensity, higher = more binding, comparable within an allelic series)"
same,binding signal,[5],"7.26 upbm affinity estimate (log intensity, higher = more binding, comparable within an allelic series)"
same,binding signal,[6],"6.59 upbm affinity estimate (log intensity, higher = more binding, comparable within an allelic series)"
same,binding signal,[7],"7.68 upbm affinity estimate (log intensity, higher = more binding, comparable within an allelic series)"
same,binding signal,[4],"7.87 upbm affinity estimate (log intensity, higher = more binding, comparable within an allelic series)"
same,binding signal,[8],"9.96 upbm affinity estimate (log intensity, higher = more binding, comparable within an allelic series)"
same,binding signal,[9],"6.61 upbm affinity estimate (log intensity, higher = more binding, comparable within an allelic series)"
same,binding signal,[10],"7.75 upbm affinity estimate (log intensity, higher = more binding, comparable within an allelic series)"
same,binding signal,[11],"6.85 upbm affinity estimate (log intensity, higher = more binding, comparable within an allelic series)"
same,binding signal,[12],"7.66 upbm affinity estimate (log intensity, higher = more binding, comparable within an allelic series)"
same,binding signal,[13],"7.61 upbm affinity estimate (log intensity, higher = more binding, comparable within an allelic series)"
same,binding signal,[14],"6.97 upbm affinity estimate (log intensity, higher = more binding, comparable within an allelic series)"
same,binding signal,[15],"10.3 upbm affinity estimate (log intensity, higher = more binding, comparable within an allelic series)"
same,binding signal,[16],"6.55 upbm affinity estimate (log intensity, higher = more binding, comparable within an allelic series)"
same,binding signal,[17],"7.66 upbm affinity estimate (log intensity, higher = more binding, comparable within an allelic series)"
same,binding signal,[3],"9.42 upbm affinity estimate (log intensity, higher = more binding, comparable within an allelic series)"
same,binding signal,[18],"7.18 upbm affinity estimate (log intensity, higher = more binding, comparable within an allelic series)"
same,binding signal,[19],"6.86 upbm affinity estimate (log intensity, higher = more binding, comparable within an allelic series)"
CCCAAAGG,binding signal,[1],"9.18 upbm affinity estimate (log intensity, higher = more binding, comparable within an allelic series)"
same,binding signal,[20],"9.56 upbm affinity estimate (log intensity, higher = more binding, comparable within an allelic series)"
same,binding signal,[21],"9.54 upbm affinity estimate (log intensity, higher = more binding, comparable within an allelic series)"
same,binding signal,[22],"9.58 upbm affinity estimate (log intensity, higher = more binding, comparable within an allelic series)"
same,binding signal,[3],"9.15 upbm affinity estimate (log intensity, higher = more binding, comparable within an allelic series)"
ACGCCGGA,binding signal,[1],"9.29 upbm affinity estimate (log intensity, higher = more binding, comparable within an allelic series)"
same,binding signal,[5],"7.08 upbm affinity estimate (log intensity, higher = more binding, comparable within an allelic series)"
same,binding signal,[8],"10.3 upbm affinity estimate (log intensity, higher = more binding, comparable within an allelic series)"
same,binding signal,[15],"10.5 upbm affinity estimate (log intensity, higher = more binding, comparable within an allelic series)"
same,binding signal,[3],"9.34 upbm affinity estimate (log intensity, higher = more binding, comparable within an allelic series)"
same,binding signal,[18],"7.28 upbm affinity estimate (log intensity, higher = more binding, comparable within an allelic series)"
GAGCGGCC,binding signal,[1],"9.25 upbm affinity estimate (log intensity, higher = more binding, comparable within an allelic series)"
same,binding signal,[23],"6.83 upbm affinity estimate (log intensity, higher = more binding, comparable within an allelic series)"
same,binding signal,[24],"6.8 upbm affinity estimate (log intensity, higher = more binding, comparable within an allelic series)"
same,binding signal,[25],"6.52 upbm affinity estimate (log intensity, higher = more binding, comparable within an allelic series)"
same,binding signal,[3],"9.59 upbm affinity estimate (log intensity, higher = more binding, comparable within an allelic series)"
TTAATCAA,binding signal,[1],"11.1 upbm affinity estimate (log intensity, higher = more binding, comparable within an allelic series)"
same,binding signal,[9],"11.2 upbm affinity estimate (log intensity, higher = more binding, comparable within an allelic series)"
same,binding signal,[3],"13.3 upbm affinity estimate (log intensity, higher = more binding, comparable within an allelic series)"
GCCAGCAC,binding signal,[1],"9.45 upbm affinity estimate (log intensity, higher = more binding, comparable within an allelic series)"
same,binding signal,[3],"9.5 upbm affinity estimate (log intensity, higher = more binding, comparable within an allelic series)"
GACGTTGC,binding signal,[1],"9.46 upbm affinity estimate (log intensity, higher = more binding, comparable within an allelic series)"
same,binding signal,[3],"9.38 upbm affinity estimate (log intensity, higher = more binding, comparable within an allelic series)"
AATCATCC,binding signal,[1],"10.3 upbm affinity estimate (log intensity, higher = more binding, comparable within an allelic series)"
same,binding signal,[3],"12.1 upbm affinity estimate (log intensity, higher = more binding, comparable within an allelic series)"
GACGACGC,binding signal,[1],"9.47 upbm affinity estimate (log intensity, higher = more binding, comparable within an allelic series)"
same,binding signal,[3],"9.16 upbm affinity estimate (log intensity, higher = more binding, comparable within an allelic series)"
CGGAGCGC,binding signal,[1],"9.18 upbm affinity estimate (log intensity, higher = more binding, comparable within an allelic series)"
same,binding signal,[3],"9.3 upbm affinity estimate (log intensity, higher = more binding, comparable within an allelic series)"
CCGACCCC,binding signal,[1],"9.1 upbm affinity estimate (log intensity, higher = more binding, comparable within an allelic series)"
same,binding signal,[3],"9.36 upbm affinity estimate (log intensity, higher = more binding, comparable within an allelic series)"
GGCCCTAC,binding signal,[1],"9.21 upbm affinity estimate (log intensity, higher = more binding, comparable within an allelic series)"
same,binding signal,[3],"9.08 upbm affinity estimate (log intensity, higher = more binding, comparable within an allelic series)"
GCTCCAGA,binding signal,[1],"9.35 upbm affinity estimate (log intensity, higher = more binding, comparable within an allelic series)"
same,binding signal,[3],"9.02 upbm affinity estimate (log intensity, higher = more binding, comparable within an allelic series)"
